# Data reported in ChEMBL document CHEMBL1857833, “Screening and optimization of specific chemical series against human African Trypanosomiasis (HAT)”.
# Values joined by “and” are separate entries in the source; they are usually repeats but may differ in a detail not shown here. Identical values can stand only once. The campaign covered roughly 4,400 compounds. About 390 (8.9%) showed an effect of 50% or more. This excerpt belongs to a sample that is enriched for strong results.
# System: Trypanosoma brucei
# Assay: DNDI: Inhibition of Human African Trypanosomiasis, SBRI 427, in vitro at 2 ug.mL-1
# Format: functional
row,SMILES,% inhibition
1,COc1cc(C)ccc1Oc1nc(C)ccc1/C(=N/O)NCc1c(F)cccc1F,95%
2,COc1cccc(-c2nc(CN(CCN(C)C)Cc3ccccc3)co2)c1,23%
3,CCOc1ccccc1CN/C(=N\O)c1cccnc1Oc1cc(C)cc(C(C)C)c1,-4%
4,FC(F)(F)Oc1ccc(-c2nc(CNCc3ccccc3OC(F)(F)F)co2)cc1,-17%
5,COc1ccc(OC)c(NCc2coc(-c3ccc(C)cc3)n2)c1,0%
6,Cc1ccc(-c2nc(CNCc3ccccc3)co2)cc1,-10%
7,CCOc1cccc(-c2nc(CN(C)C3CCN(Cc4ccccc4)C3)co2)c1 (stereo unspecified),-2%
8,C=CCc1ccc(Oc2nc(C)ccc2/C(=N/O)NCc2ccc(OC)cc2)c(OC)c1,22%
9,COc1cccc(Oc2ccc(/C(=N/O)N3CCN(c4ccccc4)CC3)cn2)c1,-6%
10,O/N=C(/c1cccnc1OCc1cccc(F)c1)N1CCCc2ccccc21,-2%
11,COc1cc(CN(C)Cc2coc(-c3ccccc3C)n2)cc(OC)c1OC,-15%
12,O/N=C(\NC1CCC1)c1ccc(Oc2c(F)c(F)cc(F)c2F)nc1,100%
13,Cc1ccc(-c2nc(CN3CCC(N4CCCCC4)CC3)co2)cc1,3%
14,O/N=C(\NCc1cccs1)c1ccc(Oc2cccc3c2CCCC3)nc1,4%
15,CCOc1ccc(-c2nc(CNCc3ccc(C(F)(F)F)cc3)co2)cc1,-13%
16,COc1ccc(Oc2ncccc2/C(=N/O)NC2CCC2)cc1,98%
17,COCC(C)N/C(=N\O)c1cccnc1Oc1ccc(C(C)C)cc1 (stereo unspecified),99%
18,CSc1ccccc1Oc1ncccc1/C(=N/O)NCC1CC1,99%
19,Cc1cccc(-c2nc(CN3CCN(c4ccc(F)cc4)CC3)co2)c1,18%
20,Cc1ccc(/C(=N/O)NC(C)C)c(Oc2cccc3ccc(C)nc23)n1,31%
21,CSc1ccc(Oc2nc(C)ccc2/C(=N/O)N(C)c2ccccc2)cc1C,5%
22,CSc1ccc(Oc2nc(C)ccc2/C(=N/O)n2ccnc2)cc1,-8%

row,SMILES,% inhibition
1,Cc1cccc(Oc2ncccc2/C(=N/O)NC2CCC(C)CC2)c1C (stereo unspecified),20%
2,O/N=C(\NC1CCN(Cc2ccccc2)C1)c1cccnc1Oc1ccccc1Cl (stereo unspecified),2%
3,COc1ccc(Oc2ncccc2/C(=N/O)n2ccnc2C)cc1,-2%
4,O/N=C(/c1ccnc(Oc2ccc(Cl)cc2)c1)N1CC=CCC1,8%
5,Cc1ccc(N2CCN(Cc3coc(-c4ccccc4F)n3)CC2)c(C)c1,-17%
6,C#CCN(C)Cc1coc(-c2ccc(Br)cc2)n1,4%
7,CCCCN(CCC#N)Cc1coc(-c2ccc(O)cc2)n1,-26%
8,CCOc1ccccc1-c1nc(CN2CC[C@@H]3CCCC[C@@H]3C2)co1,16%
9,c1ccc2c(-c3nc(CNCc4ccncc4)co3)cccc2c1,6%
10,COc1ccccc1CN/C(=N\O)c1cccnc1Oc1cccc2ccccc12,0%
11,CC(C)COc1ncccc1/C(=N/O)N(C)Cc1ccco1,11%
12,Cc1ccc(/C(=N/O)NCC(C)C)c(Oc2cccc(F)c2)n1,79%
13,COc1ccc(CN/C(=N\O)c2ccc(C)nc2Oc2cccc3c2CCCC3)cc1,1%
14,CC1CC(C)CN(/C(=N\O)c2ccnc(Oc3cccc(C(C)C)c3)c2)C1 (stereo unspecified),58%
15,C[C@@H]1C(NCc2coc(-c3ccc(O)cc3)n2)C[C@H]2C[C@@H]1C2(C)C (stereo partly specified),26%
16,COc1ccccc1CNCc1coc(-c2ccc(Br)cc2)n1,3%
17,Cc1ccccc1-c1nc(CN2CCN(c3cccc(C(F)(F)F)c3)CC2)co1,14%
18,Cc1ccc(/C(N)=N/O)c(Oc2cccc(C(C)C)c2)n1,57%
19,CCOc1ccccc1CN/C(=N\O)c1cccnc1Oc1ccc(CC)cc1,99%
20,CCc1ccc(Oc2ccc(/C(=N/O)N3CCOCC3)cn2)cc1,3%
21,O/N=C(\NCC1CCCCC1)c1ccc(Oc2cc(Cl)ccc2Cl)nc1,76%
22,CC(C)(C)c1ccc(-c2nc(Cn3nc(N)cc3-c3ccccc3)co2)cc1,9%

row,SMILES,% inhibition
1,Cc1cn(/C(=N\O)c2ccc(Oc3ccc4oc5ccccc5c4c3)nc2)cn1,16%
2,COc1ccc(Oc2ncccc2/C(=N/O)NCCSC)cc1,10%
3,CCC(C)(C)N/C(=N\O)c1ccc(C)nc1Oc1ccc(F)c(F)c1,11%
4,Cc1ccc(C)c(N2CCN(Cc3coc(-c4ccc(OC(F)(F)F)cc4)n3)CC2)c1,33%
5,CCOc1ccccc1CN/C(=N\O)c1cccnc1Oc1ccc(C)c2c1CCC2,100%
6,COc1cccc(Oc2ccc(/C(=N/O)NC3CCN(Cc4ccccc4)C3)cn2)c1 (stereo unspecified),-3%
7,Cc1ccc(-c2nc(CNc3cc(C)nn3-c3ccccc3)co2)cc1,10%
8,Cc1ccc(-c2nc(CNC34C[C@H]5C[C@@H](C3)C[C@@H](C4)C5)co2)cc1,90%
9,N/C(=N\O)c1ccc(Oc2cccc3c2CCCC3)nc1,19%
10,Cc1cc(C)cc(CN/C(=N\O)c2ccc(C)nc2OCc2ccccn2)c1,80%
11,COc1ccc(Oc2nc(C)ccc2/C(=N/O)NCC2CCCCC2)cc1,24%
12,CSc1ccccc1Oc1ncccc1/C(=N/O)NC1CCCC1,99%
13,CSCCN/C(=N\O)c1ccc(Oc2ccc(Cl)cc2)nc1,-6%
14,CCc1nccn1Cc1coc(-c2cc(OC)c(OC)c(OC)c2)n1,9%
15,CCOc1ccccc1CN/C(=N\O)c1ccc(C)nc1Oc1ccc(C)cc1,67%
16,CCN(CCN(C)C)Cc1coc(-c2ccc(C(C)(C)C)cc2)n1,99%
17,c1ccc(N2CCN(Cc3coc(-c4ccco4)n3)CC2)nc1,4%
18,Cc1ccc(-c2nc(CN(C)C(C)(C)C)co2)cc1,22%
19,C=CCN(C)Cc1coc(-c2cccc(OC)c2)n1,27%
20,CCC(C)(C)N/C(=N\O)c1ccc(Oc2cccc(C)c2)nc1,67%
21,CCCCCCC(C)NCc1coc(-c2ccccc2Br)n1 (stereo unspecified),28%
22,Cc1ccc(/C(=N/O)NCc2ccccc2)c(OCc2ccccn2)n1,13%

row,SMILES,% inhibition
1,CCCCCC(C)NCc1coc(-c2ccc(OC)cc2)n1 (stereo unspecified),23%
2,O/N=C(\NCC1CCCCC1)c1ccc(Oc2c(F)c(F)cc(F)c2F)nc1,40%
3,Fc1cccc(-c2nc(CNC3C[C@H]4CC[C@@H]3C4)co2)c1 (stereo partly specified),-5%
4,O/N=C(/c1cccnc1OCc1ccccc1)N1CCSCC1,13%
5,Cc1cccc(N2CCN(Cc3coc(-c4ccccc4F)n3)CC2C)c1 (stereo unspecified),-21%
6,CC(C)c1ccc(Oc2ncccc2/C(=N/O)N(C)Cc2ccco2)cc1,75%
7,CC1CC(N/C(=N\O)c2ccc(Oc3ccc4ccccc4c3)nc2)CC(C)(C)C1 (stereo unspecified),4%
8,O/N=C(/c1cccnc1OCc1ccccc1F)N1CCCc2ccccc21,-20%
9,Cc1cccc(Oc2nc(C)ccc2/C(=N/O)NCc2ccccc2)c1,6%
10,COc1cc2c(cc1OC)C(C(C)C)N(Cc1coc(-c3ccccc3Cl)n1)CC2 (stereo unspecified),3%
11,O/N=C(\NCc1cccs1)c1cccnc1OCc1ccccc1,10%
12,O/N=C(\NCc1ccccc1)c1cccnc1Oc1ccc(-n2cncn2)cc1,21%
13,Cc1ccc(/C(=N/O)N2CCCc3ccccc32)c(Oc2cccc(F)c2)n1,93%
14,Cc1cc(C)cc(Oc2ccc(/C(=N/O)NC3CCc4ccccc43)cn2)c1 (stereo unspecified),12%
15,CC1CCC(C)N1/C(=N\O)c1cccnc1OCC(C)(C)C (stereo unspecified),93%
16,Oc1ccc(-c2nc(CN3CCCCCC3)co2)cc1,9%
17,CCc1ccc(Oc2ccc(/C(N)=N/O)cn2)cc1,20%
18,CCc1ccc(Oc2ccc(/C(=N/O)NCC3CC3)cn2)cc1,99%
19,CCOc1ccccc1CN/C(=N\O)c1ccc(Oc2ccc(C)cc2OC)nc1,25%
20,c1coc(-c2nc(CN3CCCCCC3)co2)c1,16%
21,CSc1ccccc1Oc1ncccc1/C(=N/O)N1CCN(c2ccccc2)CC1,22%
22,COc1cccc(-c2nc(CN(C)C(C)(C)C)co2)c1,31%

row,SMILES,% inhibition
1,Cc1cccc(Oc2ncccc2/C(=N/O)N2CCOCC2)c1C,10%
2,Cc1ccc(-c2nc(CN3CC[C@@H]4CCCC[C@@H]4C3)co2)cc1,-5%
3,COc1ccc(CN/C(=N\O)c2ccc(Oc3cccc4c3CCCC4)nc2)cc1,32%
4,COCC(C)N/C(=N\O)c1ccc(C)nc1Oc1ccc(SC)c(C)c1 (stereo unspecified),-10%
5,Cc1ccc(Oc2ccc(/C(=N/O)NCC3CC3)cn2)c(C)c1,98%
6,Cc1ccc(CN/C(=N\O)c2ccnc(Oc3cccc4c3CCCC4)c2)o1,40%
7,Cc1cc(Oc2nc(C)ccc2/C(=N/O)N2CCN(c3ccccc3)CC2)cc(C(C)C)c1,5%
8,Cc1ccc(Oc2nc(C)ccc2/C(=N/O)Nc2ccccc2)c(C)c1,-4%
9,CC(C)Oc1ccccc1Oc1ncccc1/C(=N/O)NCc1ccncc1,7%
10,CCOc1ccccc1-c1nc(CN2CCN(CC)CC2)co1,16%
11,Cc1ccc(CNCc2coc(-c3ccc(C(C)(C)C)cc3)n2)o1,0%
12,Clc1ccccc1-c1nc(CNC(c2ccccc2)c2ccccc2)co1,6%
13,O/N=C(\NCc1cc(F)cc(F)c1)c1cccnc1Oc1ccc(Cl)cc1,59%
14,CC(c1ccccc1)N(C)Cc1coc(-c2ccc(C(F)(F)F)cc2)n1 (stereo unspecified),7% and -11%
15,COc1ccc(Oc2ncccc2/C(=N/O)N(C)Cc2ccco2)cc1,-11%
16,COc1ccc(Oc2ncccc2/C(=N/O)NCc2cc(F)cc(F)c2)cc1,39%
17,CCOC(=O)c1cn(Cc2coc(-c3ccc(OCC)cc3)n2)nc1C(F)(F)F,-15%
18,CC1CCC(N/C(=N\O)c2ccc(Oc3ccc(Cl)cc3)nc2)CC1 (stereo unspecified),88%
